Experimental data: PubChem BioAssay (NCATS)
Several values for one entry are separate records, joined by “and”; a condition that tells them apart may be missing. Equal entries are not always repeated. Results filed as inconclusive are left out. Activity calls are given as the source filed them. Unless noted, calls follow the shape of the dose curve; as a rule, active = well fitted curve in the direction sought with a large enough effect; inconclusive = small, poorly fitted or top-dose-only effect, or another doubt; inactive = no such curve, though single readings can be large; an effect the other way counts as inactive or inconclusive.

What was measured:
[1] = target: Cellular tumor antigen p53 (Homo sapiens) (UniProt P04637); experiment: Primary qHTS for small molecule compounds that upregulate eGFP-tagged delta133p53alpha (in N-terminal) cells. (AID 2060322); settings: NCI-H358 eGFP-delta133p53alpha fluorescence, 24 h; activation: stronger effect = higher value; also: nearly all actives have a fitted effect of over 75% in size; also: potency is read from the fitted curve at half-maximal effect;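 as to activation: series mostly up to about 56 µM; 0% = DMSO vehicle and 100% = reference activator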
Outline: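 NCI-H358 cells pre-induced 24 h with 10 ng/ml doxycycline to express N-terminal eGFP-delta133p53alpha, then dosed 24 h at 37C without doxycycline; fixed, Hoechst-stained, GFP intensity by laser scanning cytometry, normalized to DMSO (0%) and 57.5 uM 5-azacytidine (100%).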

[2] = target: Cellular tumor antigen p53 (Homo sapiens) (UniProt P04637); experiment: Primary qHTS for small molecule compounds that upregulate eGFP-tagged delta133p53alpha (in C-terminal) cells. (AID 2060324); also: potency is read from the fitted curve at half-maximal effect
Outline: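 NCI-H358 cells pre-induced 24 h with 100 ng/ml doxycycline to express delta133p53alpha-eGFP, then dosed in doxycycline-free medium for 24 h at 37C. Fixed, Hoechst-stained; GFP intensity by laser scanning cytometry, normalized to DMSO wells.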

[3] = target: Aldehyde dehydrogenase, mitochondrial (Homo sapiens) (UniProt P05091); experiment: qHTS for Inhibitors of the Aldehyde Dehydrogenase Family (ALDH2) Validation screens (AID 2061302; active = well fitted inhibition curve with a large enough effect; title and protocol of this record describe different tests; also: potency is read from the fitted curve at half-maximal effect)
[4] = BET inhibitor-based combinations targeting novel dependencies in MECOM-rearranged (r) AML: SET-2 cell line (AID 2202231); settings: SET-2 AML cells viability, CellTiter-Glo luminescence, 48 h; viability: stronger effect = lower value, concentration not given here; also: nearly all actives have a fitted effect of over 35% in size; also: potency is read from the fitted curve at half-maximal effect;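 as to viability: plate controls were DMSO treated cells for no effect and wells without cells for full effect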
Outline: (§1)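 Viability of cells (500 per well) is scored by luminescent CellTiter-Glo at 48 hr post-dosing. Eleven-point titrations are normalized to DMSO and empty controls and reduced to AUC values.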

[5] = BET inhibitor-based combinations targeting novel dependencies in MECOM-rearranged (r) AML: OCI-AML3 cell line (AID 2202232); settings: Potency: OCI-AML3 viability; also: nearly all actives have a fitted effect of over 35% in size; also: potency is read from the fitted curve at half-maximal effect
Outline: as §1

[6] = BET inhibitor-based combinations targeting novel dependencies in MECOM-rearranged (r) AML: MV-4-11 cell line (AID 2202233); also: nearly all actives have a fitted effect of over 45% in size; also: potency is read from the fitted curve at half-maximal effect
Outline: (§2)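 Using pin-tool transfer, drugs were added in 11 doses to cells (500/well), incubated 48 hr, and assessed with CellTiter-Glo. Z-AUC is a mean-centring transformation applied separately to each screened line.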

[7] = BET inhibitor-based combinations targeting novel dependencies in MECOM-rearranged (r) AML: HNT-34 cell line (AID 2202234); also: nearly all actives have a fitted effect of over 35% in size; also: potency is read from the fitted curve at half-maximal effect
Outline: as §2

[8] = BET inhibitor-based combinations targeting novel dependencies in MECOM-rearranged (r) AML: UCSD-AML1 cell line (AID 2202235); also: nearly all actives have a fitted effect of over 40% in size; also: potency is read from the fitted curve at half-maximal effect
Outline: as §2

[9] = BET inhibitor-based combinations targeting novel dependencies in MECOM-rearranged (r) AML: AML-191 cell line (AID 2202236; also: nearly all actives have a fitted effect of over 35% in size; also: potency is read from the fitted curve at half-maximal effect)
Outline: as §1

[10] = BET inhibitor-based combinations targeting novel dependencies in MECOM-rearranged (r) AML: AML-194 cell line (AID 2202237; also: nearly all actives have a fitted effect of over 40% in size; also: potency is read from the fitted curve at half-maximal effect)
Outline: as §1

[11] = target: Retinaldehyde dehydrogenase 3 (Homo sapiens) (UniProt P47895); experiment: qHTS for Inhibitors of the Aldehyde Dehydrogenase Family (ALDH1A3) Primary screen (AID 2061315);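 also: plate controls were DMSO vehicle for no effect and reference inhibitor for full effect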
[12] = target: Retinaldehyde dehydrogenase 3 (Homo sapiens) (UniProt P47895); experiment: qHTS for Inhibitors of the Aldehyde Dehydrogenase Family (ALDH1A3) Validation screen (AID 2061312); also: % is scaled to controls: 0 for no effect and ±100 for the full control effect; nearly all actives have a fitted effect of over 45% in size
[13] = target: Aldehyde dehydrogenase, mitochondrial (Homo sapiens) (UniProt P05091); experiment: qHTS for Inhibitors of the Aldehyde Dehydrogenase Family (ALDH2) Confirmatory screens (AID 2061303; active = well fitted inhibition curve with a large enough effect; title and protocol of this record describe different tests; also: % is scaled to controls: 0 for no effect and ±100 for the full control effect; nearly all actives have a fitted effect of over 45% in size)
[14] = qHTS for Inhibitors of the Aldehyde Dehydrogenase Family (ALDH1A2, ALDH1A3, ALDH2, ALDH3A1) (AID 2061307); also: % is scaled to controls: 0 for no effect and ±100 for the full control effect; nearly all actives have a fitted effect of over 50% in size
[15] = target: Retinal dehydrogenase 2 (Homo sapiens) (UniProt O94788); experiment: qHTS for Inhibitors of the Aldehyde Dehydrogenase Family (ALDH1A2) Confirmation screens (AID 2061314); also: nearly all actives have a fitted effect of over 65% in size
[16] = target: Aldehyde dehydrogenase 1A1 (Homo sapiens) (UniProt P00352); experiment: qHTS for Inhibitors of the Aldehyde Dehydrogenase Family (ALDH1A1) Confirmatory screens (AID 2061316); also: nearly all actives have a fitted effect of over 65% in size; also: potency is read from the fitted curve at half-maximal effect
[17] = target: Aldehyde dehydrogenase, mitochondrial (Homo sapiens) (UniProt P05091); experiment: qHTS for Inhibitors of the Aldehyde Dehydrogenase Family (ALDH2) Primary screen (AID 2061308);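 also: plate controls were vehicle for no effect and reference inhibitor for full effect; nearly all actives have a fitted effect of over 55% in size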
[18] = target: Retinaldehyde dehydrogenase 3 (Homo sapiens) (UniProt P47895); experiment: qHTS for Inhibitors of the Aldehyde Dehydrogenase Family (ALDH1A3) Confirmatory screens (AID 2061311); also: % is scaled to controls: 0 for no effect and ±100 for the full control effect; nearly all actives have a fitted effect of over 60% in size

Sequence of Cellular tumor antigen p53 (Homo sapiens) (P04637 whole entry, looked up): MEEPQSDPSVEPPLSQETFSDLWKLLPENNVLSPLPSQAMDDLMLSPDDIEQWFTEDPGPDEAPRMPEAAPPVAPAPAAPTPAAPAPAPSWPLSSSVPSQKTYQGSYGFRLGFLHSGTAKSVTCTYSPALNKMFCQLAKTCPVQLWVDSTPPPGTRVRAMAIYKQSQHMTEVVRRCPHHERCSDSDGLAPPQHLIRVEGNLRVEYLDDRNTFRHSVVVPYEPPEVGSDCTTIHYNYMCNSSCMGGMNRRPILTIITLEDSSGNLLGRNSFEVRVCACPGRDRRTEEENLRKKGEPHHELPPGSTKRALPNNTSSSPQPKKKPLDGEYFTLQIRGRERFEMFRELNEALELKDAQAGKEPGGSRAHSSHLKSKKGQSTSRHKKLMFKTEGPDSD

CC[N+](CC)(CC)CCOc1cccc(OCC[N+](CC)(CC)CC)c1OCC[N+](CC)(CC)CC
inactive: activation [1] -9.51% and 5.08% and -25.7% | Potency [2] | Potency [3] | viability [4] 113% | Potency [5] | Potency [6] | Potency [7] | Potency [8] | Potency [9] | Potency [10]

CN1C(C(=O)Nc2ccccn2)=C(O)c2ccccc2S1(=O)=O
inactive: activation [1] -0.565% and -12.3% and -20.6% | Potency [2] | Potency [3] | viability [4] 105% | Potency [5] | Potency [6] | Potency [7] | Potency [9] | Potency [10]

C[C@H](Cc1ccc(O)c(O)c1)[C@@H](C)Cc1ccc(O)c(O)c1
active: Potency [3] 15.8 µM | Potency [5] 3.32 µM | Potency [7] 8.33 µM | Potency [9] 11.8 µM
inactive: activation [1] 8.19% | Potency [2]

CC[C@@]1(O)C(=O)OCc2c1cc1n(c2=O)Cc2cc3c(CN(C)C)c(O)ccc3nc2-1
inactive: Potency [3] | Potency [11]
active: Potency [1] 24.6 µM and 3.38 µM | Potency [2] 6.75 µM | Potency [4] 0.0372 µM | Potency [5] 0.0186 µM | Potency [6] 0.0118 µM | Potency [7] 0.0083 µM | Potency [8] 0.0166 µM | Potency [9] 0.0209 µM

CC(=O)Oc1ccccc1C(=O)O
inactive: activation [1] 23.2% and 81.8% and -5.87% | Potency [2] | Potency [3] | Potency [12] | Potency [6] | Potency [7] | Potency [8] | Potency [9] | Potency [10]

Cc1cccc(C)c1OCC(N)C(C)C (centres undefined)
inactive: activation [1] -8.7% | Potency [2] | Potency [13] | Potency [14] | Potency [15]

Nc1nc(N)c2nc(CNc3ccc(C(=O)NC(CCC(=O)O)C(=O)O)cc3)cnc2n1 (centres undefined)
inactive: activation [1] 25.1% and -8.03% | Potency [2] | Potency [3] | viability [4] 90.9% | Potency [5] | Potency [6] | Potency [7] | Potency [9]

O=c1cc(N2CCOCC2)oc2c(-c3ccccc3)cccc12
active: Potency [6] 13.2 µM
inactive: activation [1] 3.72% and -10.8% | Potency [2] | Potency [3]

CCN(CC)CCn1c(=O)c(Cc2ccc(OC)cc2)nc2ccccc21
inactive: activation [1] 3.86% and 2.44% | Potency [2] | Potency [3] | viability [4] 107% | Potency [5] | Potency [6] | Potency [7] | Potency [8] | Potency [9] | Potency [10]

CCCCC#Cc1nc(NC)c2ncn([C@@H]3O[C@H](CO)[C@@H](O)[C@H]3O)c2n1
inactive: activation [1] -3.87% | Potency [2] | Potency [13] | Potency [14] | Potency [15] | Potency [16]

O=C(c1ccccc1)c1ccc2n1CCC2C(=O)O (centres undefined)
inactive: activation [1] -6.21% and -3.1% | Potency [2] | Potency [3] | viability [4] 104% | Potency [5] | Potency [6] | Potency [8] | Potency [9] | Potency [10]

COc1ccccc1N1CCN(CCN2C(=O)CC3(CCCC3)CC2=O)CC1
inactive: activation [1] 3.57% and -22.5% | Potency [2] | Potency [13] | Potency [14] | Potency [17] | Potency [18] | Potency [15] | Potency [11]

C[C@]12CC[C@@H]3c4ccc(O)cc4CC[C@H]3[C@@H]1CC[C@@H]2O
inactive: activation [1] 63.8% | Potency [2] | Potency [3] | Potency [12]
active: Potency [7] 20.9 µM | Potency [8] 14.8 µM | Potency [9] 16.6 µM | Potency [10] 23.5 µM

CCN1CCc2nc(N)oc2CC1
inactive: activation [1] -8.37% and -17.5% | Potency [2] | Potency [3] | Potency [15]

C[N+](C)(C)CCOC(=O)CCC(=O)OCC[N+](C)(C)C
inactive: activation [1] -8.47% | Potency [2] | Potency [13] | Potency [14] | Potency [18] | Potency [15] | Potency [16]

Cc1oncc1C(=O)Nc1ccc(C(F)(F)F)cc1
inactive: activation [1] -3.35% and -18.5% and -19% | Potency [2] | Potency [3] | Potency [8]
active: Potency [7] 16.6 µM

Oc1ccccc1O
inactive: activation [1] -3.18% | Potency [2] | Potency [3] | Potency [15]
active: Potency [16] 11.3 µM

c1ccc(C(NCc2cccnc2)(c2ccccc2)c2ccccc2)cc1
inactive: activation [1] -2.89% | Potency [2] | Potency [12]

S=c1[nH]c(-c2ccccc2)cn1-c1ccccc1
inactive: activation [1] -21.8% | Potency [2] | Potency [12]
